Assay results: PubChem BioAssay AID488890 (Southern Research Specialized Biocontainment Screening …, 2010)
In all, about 320,000 compounds went through this assay and about 1,300 (0.41%) were called active. Another 3% or so got no clear call; they are omitted. The rule behind the calls is not given here. These entries were drawn from the full list. Measured potencies and affinities stand elsewhere.

Assay: growth inhibition of non-replicating M. tuberculosis (AID 488890);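 note: plate controls were DMSO cells for no effect and high antibiotic wells for full effect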
Conditions: Mycobacterium tuberculosis non-replicating, at 25 µM, stronger effect = higher value

Row | SMILES | inhibition [%]
1 | O=C1N(Cc2cccnc2)C[C@@H]2C[C@@H](c3cccc(OCc4ccccc4)c3)N3CCC[C@@]123 | 13.3
2 | O=C(C1CCCN(C2CC(=O)N(c3ccc(Cl)cc3)C2=O)C1)N1CCCC1 (centres undefined) | 62.9
3 | COc1cc(/C=N/NC(=O)c2cc(C)oc2C)cc(OC)c1OC | 5.12
4 | Cc1cc(C(=O)OC(C)C(=O)N2CCc3ccccc32)ccc1[N+](=O)[O-] (centres undefined) | -2.01
5 | C=CCc1ccc(OCCCCOc2ccc(C(=O)O)cc2)c(OC)c1 | 65.2
6 | CCOc1ccc(C(=O)OCC(=O)N(Cc2ccccc2)Cc2ccccc2)cc1OC | 6.46
7 | CCN(C(=O)COn1nnc2ccc(S(=O)(=O)N(C)C)cc21)C1CCS(=O)(=O)C1 (centres undefined) | -12
8 | Cc1ccccc1OC1CCN(C(=O)C2CCC(=O)N(C3CCCC3)C2)CC1 (centres undefined) | -4.05
9 | COc1ccnc2c1c(=O)n(Cc1ccc(Cl)cc1Cl)c(=O)n2C | 7.37
10 | COc1ccc(OC)c(S(=O)(=O)NCC(=O)O)c1 | -1.93
11 | C[C@H](CO)N1C[C@H](C)[C@@H](CN(C)S(C)(=O)=O)Oc2ccc(NC(=O)C3CCCCC3)cc2C1=O | -13.1
12 | O=c1cc(-c2ccccc2)oc2cc(O)cc(O)c12 | 9.39
13 | O=c1cc(-c2ccc(O)cc2)oc2cc(O)cc(O)c12 | 20.1
14 | CCOC(=O)c1ccc(NC(C)=O)c([N+](=O)[O-])c1 | -2.26
15 | CCOC(=O)c1ccc([N+](=O)[O-])cc1NC(C)=O | -5.06
16 | Cc1cc(S(=O)(=O)NCCCn2ccnc2)c(C)cc1Cl | 21.8
17 | Cc1ccc(NC(=O)C2C3C=CC4(O3)C2C(=O)N(CCN2CCOCC2)C4C(=O)NC2CCCCC2)cc1C (centres undefined) | 4.86
18 | COc1ccc(Cl)cc1S(=O)(=O)NC(C)C(=O)NCc1cccnc1 (centres undefined) | 0.53
19 | CNc1c(C(=O)O)ccc2c1C(=O)c1ccccc1C2=O | -14.2
20 | COc1ccc2c(c1O)C(=O)c1ccccc1C2=O | -8.36
21 | CCc1ccccc1NS(=O)(=O)c1cc(C)ccc1OC | 16.3
22 | CCOc1ccc2nc(NCCCO)[nH]c2c1 | 2.84
23 | O=C(O)c1cccc(S(=O)(=O)Nc2cc(Cl)ccc2Cl)c1 | 13.1

Row | SMILES | inhibition [%]
24 | COc1ccc(NC(=O)C2CCN(S(=O)(=O)c3ccc(Br)s3)CC2)cc1OC | -2.33
25 | CCCc1[nH]nc2c1C(c1cccc(OC(=O)c3ccco3)c1)C(C#N)=C(N)O2 (centres undefined) | 17.8
26 | Cc1ccc(C2C(C#N)=C(N)Oc3n[nH]c(C)c32)cc1 (centres undefined) | -4.34
27 | Cc1[nH]nc2c1C(c1ccc(Cl)cc1)C(C#N)=C(N)O2 (centres undefined) | -2.67
28 | Cc1[nH]nc2c1C(c1ccc(-c3ccccc3C#N)o1)C(C#N)=C(N)O2 (centres undefined) | 49.7
29 | COc1ccc(Br)cc1CNc1ccc(N2CCOCC2)cc1 | 24
30 | CCCCN(C(=O)C1CC(=O)N(c2ccc3c(c2)OCCO3)C1)c1c(N)n(CCCC)c(=O)[nH]c1=O (centres undefined) | 0.16
31 | Cc1ccccc1NC(=O)c1nn(C)c2c1CS(=O)(=O)c1ccccc1-2 | -16.9
32 | O=C(O)C1CC(O)CN1S(=O)(=O)c1ccc2ccccc2c1 (centres undefined) | 8.45
33 | O=C(Oc1cccnc1)c1cccc(Cl)c1 | 51.8
34 | O=C(Oc1cccnc1)c1ccc(Cl)cc1 | 8.07
35 | CCOC(=O)c1ccc2[nH]c3c(c2c1)CCCC3C(=O)OCC (centres undefined) | 64.3
36 | CCOC(=O)C1CCCc2c1[nH]c1c(C(=O)O)cccc21 (centres undefined) | 67.3
37 | CCOC(=O)c1c(C)nc2ccc(C)cn12 | 37
38 | CCOC(=O)c1c(C)nc2ccccn12 | 6.28
39 | CC1Cc2cc(/C=C3/SC(=S)N(C)C3=O)ccc2O1 (centres undefined) | 5.53
40 | CC1Cc2cc(/C=C3/SC(N4CCC(C(N)=O)CC4)=NC3=O)ccc2O1 (centres undefined) | 21.7
41 | COC(=O)c1ccc(C23CC4(C2)[C@H](CN(C)[C@@H]4c2ccccc2)C3c2ccccc2)cc1 (some centres undefined) | -17.5
42 | Cc1ccc(N2CC(=O)Nc3c(sc4nc(C)cc(C)c34)C2=O)cc1 | 7.84
43 | O=C(CNC(=O)c1ccc(Cl)cc1)Nc1ccc(S(=O)(=O)Nc2ncccn2)cc1 | 19.6
44 | Cc1ccnc(NC(=O)CN(C)S(=O)(=O)c2cccc3nsnc23)c1 | 4.38
45 | O=C1C=CC(=O)N1Cc1ccccc1 | 33.7
46 | Cc1nc2ccccc2c(=O)n1N(c1ccccc1)c1ccccc1 | 40

Row | SMILES | inhibition [%]
47 | O=C(Nc1cccc(F)c1)C1CCCN1C(=O)OCc1ccccc1 (centres undefined) | -8.2
48 | COc1ccc(-c2cc(C(=O)NC(C)C)no2)cc1 | 2.59
49 | COc1ccc(-c2cc(C(=O)O)no2)cc1 | 9.82
50 | CC(C)(C)S(=O)(=O)c1ccc2nc3c(n2c1)CCCC3 | 12.6
51 | Brc1ccc2nc3c(n2c1)CCCC3 | 40.8
52 | CN(c1ccccc1C(=O)O)S(C)(=O)=O | -5.19
53 | CC1(c2ccccc2Cl)NC(=O)N(CC(=O)N2CCN(S(=O)(=O)c3ccccc3)CC2)C1=O (centres undefined) | -5.46
54 | O=C(CNC(=O)c1ccco1)N/N=C/c1ccccc1[N+](=O)[O-] | -2.46
55 | O=C(Nc1nc(-c2cccs2)cs1)c1ccco1 | 25.2
56 | CC(=O)Nc1nc(-c2cccs2)cs1 | 18.4
57 | O=C(Nc1nc2ccccc2s1)c1ccc([N+](=O)[O-])o1 | 64.8
58 | O=C(Nc1ccc(N2CCN(C(=O)c3cccs3)CC2)cc1)c1ccc(Br)o1 | 67.5
59 | Cc1ccccc1C(=O)N1CCN(c2ccc(NC(=O)c3ccc([N+](=O)[O-])o3)cc2)CC1 | 78.2
60 | O=C(Nc1nc2c(F)cccc2s1)c1ccc([N+](=O)[O-])o1 | 65.5
61 | CC(C)C(=O)N1CCN(c2ccc(NC(=O)c3ccc(Br)o3)cc2)CC1 | 8.34
62 | O=C(Nc1ccc(N2CCN(C(=O)c3cccs3)CC2)cc1)c1ccco1 | -3.51
63 | COc1ccccc1CN(C)C(=O)COC(=O)c1ccc(Cl)nc1 | 73.1
64 | COCCn1nnnc1CN1CCN(C(=O)c2ccco2)CC1 | -9.84
65 | CC(NC(=O)c1cccs1)C(S)c1ccccc1 (centres undefined) | 13.2
66 | CN(CC(=O)Nc1ccccc1Br)C(=O)CCc1ccccc1 | 6.37
67 | COC(=O)c1ccc(N2C(=O)CC(N(C)CCc3ccc(OC)c(OC)c3)C2=O)cc1 (centres undefined) | -11.7
68 | O=C(Nc1ncnc2c1CCC2)C12CC3CC(CC(C3)C1)C2 | -0.8
69 | CC(C)(C)c1ccc(NNC(=O)C2CCC2)cc1 | 23.3

Row | SMILES | inhibition [%]
70 | COc1cc(NC(=O)c2ccc([N+](=O)[O-])o2)ccc1NC(=O)c1cccs1 | 44
71 | O=C(Nc1cccc(NC(=O)c2cccs2)c1)c1ccc(Br)o1 | 40.6
72 | COc1ccc(C(=O)C2CCCN(C(=O)c3cccc(Cl)c3F)C2)cc1OC (centres undefined) | 8.33
73 | Cc1cccnc1NC(=O)c1ccc2c(c1)NC(=O)C(C)S2 (centres undefined) | -14.1
74 | Cc1ccc(SCC(=O)Nc2cc(S(=O)(=O)N3CCCCC3)ccc2C)cc1 | 29.3
75 | O=C(Cn1nc(-c2ccccc2F)ccc1=O)Nc1ccc(S(=O)(=O)N2CCCCCC2)cc1 | 30.3
76 | O=C1CCC/C(=N\NC(=O)COc2ccc(Cl)cc2)C1 | 2.35
77 | O=C(NN=C1CCCC1)c1ccc(Cl)cc1 | -5.56
78 | O=C1OC(/C(=C\Nc2ccccc2)[N+](=O)[O-])c2ccccc21 (centres undefined) | -1.48
79 | O=C1OC(/C(=C\Nc2ccc(F)cc2F)[N+](=O)[O-])c2ccccc21 (centres undefined) | -5.17
80 | CC(C)(C)c1cc(NCCCn2ccnc2)n2ncc(-c3ccc(Cl)cc3)c2n1 | 67.9
81 | CC(C)(C)c1cc(NCCCn2ccnc2)n2ncc(-c3ccccc3)c2n1 | 73.1
82 | CCOC(=O)c1ccc(N2CN(CC)CNC2=S)cc1 | 51.5
83 | OC(CCc1cccc(Cl)c1)c1cccs1 (centres undefined) | 75.1
84 | CCO[C@H]1OC(C(=O)N2CCN(Cc3ccc4c(c3)OCO4)CC2)=C[C@@H](C)[C@@H]1CCCO | -18
85 | COc1ccccc1CCNC(=O)c1ccoc1C | 3.23
86 | COc1ccccc1OCCNC(=O)c1ccc(C)o1 | -13.1
87 | CCOC(=O)c1cc(C(=O)NC(C)c2ccccc2)c(=O)[nH]c1C (centres undefined) | -20.4
88 | CC(C)(C)NC(=O)COC(=O)c1cc(Br)ccc1Cl | 63.1
89 | COC(=O)CNC(=O)COC(=O)c1cc(F)c(F)cc1Cl | 42.5
90 | CNC(=O)COC(=O)c1cc(F)c(F)cc1Cl | 19.5
91 | CC(C)NC(=O)COC(=O)c1cc(Br)ccc1Cl | 75.9
92 | Cc1ccc(C)c(NC(=O)C2CC3CCC2C3)c1 (centres undefined) | 15.3

Row | SMILES | inhibition [%]
93 | CC(C)(C)OC(=O)C[C@@H]1C/C=C\C[C@@H](CC(=O)N(CCO)Cc2ccccc2)C(=O)N[C@H](Cc2c[nH]c3ccccc23)COC1=O | 67
94 | Cc1ccc(SCC(=O)OCC(=O)N2CCN(C(=O)c3ccco3)CC2)c(C)c1 | 15.3
95 | Cc1ccc(/C=C/C(=O)N2CCCC(C(N)=O)C2)o1 (centres undefined) | 4.1
96 | O=C(c1ccc2c(c1)N(Cc1ccccc1F)C(=O)c1ccccc1S2)N1CCOCC1 | 33.2
97 | Cc1ccccc1OCc1n[nH]c(=S)n1-c1ccccc1 | -9.9
98 | O=C(COC(=O)c1ccccc1NCCO)NCC1CCCCC1 | 23.3
99 | CCOc1ccc2nc(NC(=O)c3ccoc3C)sc2c1 | 54.7
100 | CCOc1ccc2nc(NC(=O)c3cccnc3)sc2c1 | 8.67
101 | CCOc1ccc2nc(NC(=O)c3ccc(C)o3)sc2c1 | 27.5
102 | CCOc1ccc2nc(NC(=O)Nc3ccccc3)sc2c1 | -2.52
103 | COc1ccc(/C=C/C(=O)Oc2cccc(/C=N/NC(=O)Cc3ccc(Br)cc3)c2)cc1 | 23.8
104 | CC(NS(=O)(=O)c1ccc2c(c1)CC(C)N2C(=O)C1CC1)c1ccccc1 (centres undefined) | 12.7
105 | CCCc1cc(=O)[nH]c(SCC(=O)Nc2cc(S(=O)(=O)N3CCOCC3)ccc2N(CC)CC)n1 | 18.9
106 | CCCCn1c(N)c(N(CCOC)C(=O)COc2ccc(C(C)=O)cc2)c(=O)[nH]c1=O | -6.71
107 | O=C(N/N=C/c1cc2c(cc1Cl)OCO2)c1cccc(Br)c1 | -12.4
108 | O=C(N/N=C/c1coc2ccccc2c1=O)c1ccncc1 | 76.8
109 | O=C(N/N=C\c1ccc[nH]1)c1cncc(Br)c1 | 4.75
110 | O=C(N/N=C/c1ccc[nH]1)c1ccc([N+](=O)[O-])cc1 | -12.7
111 | O=C(N/N=C/c1cc2c(cc1Cl)OCO2)c1ccc2c(c1)OCCO2 | -6.98
112 | O=C(N/N=C/c1ccc[nH]1)c1ccc(O)cc1 | 46.7
113 | COc1ccc(C(=O)N/N=C\c2coc3ccccc3c2=O)cc1 | 50.1
114 | O=C(N/N=C/c1ccc(F)cc1)c1ccncc1 | 53.7
